This note sets out measurements from ChEMBL document CHEMBL1961873, “Compounds: GSK PKIS; Assays: Nanosyn kinase panel” (2012).

Test [1] concerns the target T1, Inhibitor of nuclear factor kappa-B kinase subunit epsilon (Homo sapiens) (UniProt Q14164).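 Further: reported values are averaged percent inhibition figures against human IKKε.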
T1 sequence (whole entry): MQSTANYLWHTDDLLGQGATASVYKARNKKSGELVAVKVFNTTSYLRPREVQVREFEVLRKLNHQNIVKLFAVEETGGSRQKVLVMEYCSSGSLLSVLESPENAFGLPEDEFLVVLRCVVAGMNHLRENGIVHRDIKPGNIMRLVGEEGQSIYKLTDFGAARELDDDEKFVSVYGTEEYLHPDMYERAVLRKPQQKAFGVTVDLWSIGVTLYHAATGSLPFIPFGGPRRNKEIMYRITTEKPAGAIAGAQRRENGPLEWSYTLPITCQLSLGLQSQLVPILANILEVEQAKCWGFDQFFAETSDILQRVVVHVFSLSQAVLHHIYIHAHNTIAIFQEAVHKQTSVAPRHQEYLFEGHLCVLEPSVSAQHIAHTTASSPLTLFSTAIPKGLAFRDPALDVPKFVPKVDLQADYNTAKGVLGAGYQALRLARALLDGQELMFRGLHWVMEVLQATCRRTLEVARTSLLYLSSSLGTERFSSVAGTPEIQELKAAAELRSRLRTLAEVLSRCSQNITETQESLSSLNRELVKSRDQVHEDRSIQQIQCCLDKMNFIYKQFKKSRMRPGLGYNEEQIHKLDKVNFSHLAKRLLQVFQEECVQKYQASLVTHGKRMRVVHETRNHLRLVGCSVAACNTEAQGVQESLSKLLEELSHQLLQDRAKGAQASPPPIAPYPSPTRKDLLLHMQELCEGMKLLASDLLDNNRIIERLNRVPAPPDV
Particulars: at 1 µM.

Test [2] deals with T2, Serine/threonine-protein kinase Nek1 (Homo sapiens) (UniProt Q96PY6).
T2 sequence (whole entry): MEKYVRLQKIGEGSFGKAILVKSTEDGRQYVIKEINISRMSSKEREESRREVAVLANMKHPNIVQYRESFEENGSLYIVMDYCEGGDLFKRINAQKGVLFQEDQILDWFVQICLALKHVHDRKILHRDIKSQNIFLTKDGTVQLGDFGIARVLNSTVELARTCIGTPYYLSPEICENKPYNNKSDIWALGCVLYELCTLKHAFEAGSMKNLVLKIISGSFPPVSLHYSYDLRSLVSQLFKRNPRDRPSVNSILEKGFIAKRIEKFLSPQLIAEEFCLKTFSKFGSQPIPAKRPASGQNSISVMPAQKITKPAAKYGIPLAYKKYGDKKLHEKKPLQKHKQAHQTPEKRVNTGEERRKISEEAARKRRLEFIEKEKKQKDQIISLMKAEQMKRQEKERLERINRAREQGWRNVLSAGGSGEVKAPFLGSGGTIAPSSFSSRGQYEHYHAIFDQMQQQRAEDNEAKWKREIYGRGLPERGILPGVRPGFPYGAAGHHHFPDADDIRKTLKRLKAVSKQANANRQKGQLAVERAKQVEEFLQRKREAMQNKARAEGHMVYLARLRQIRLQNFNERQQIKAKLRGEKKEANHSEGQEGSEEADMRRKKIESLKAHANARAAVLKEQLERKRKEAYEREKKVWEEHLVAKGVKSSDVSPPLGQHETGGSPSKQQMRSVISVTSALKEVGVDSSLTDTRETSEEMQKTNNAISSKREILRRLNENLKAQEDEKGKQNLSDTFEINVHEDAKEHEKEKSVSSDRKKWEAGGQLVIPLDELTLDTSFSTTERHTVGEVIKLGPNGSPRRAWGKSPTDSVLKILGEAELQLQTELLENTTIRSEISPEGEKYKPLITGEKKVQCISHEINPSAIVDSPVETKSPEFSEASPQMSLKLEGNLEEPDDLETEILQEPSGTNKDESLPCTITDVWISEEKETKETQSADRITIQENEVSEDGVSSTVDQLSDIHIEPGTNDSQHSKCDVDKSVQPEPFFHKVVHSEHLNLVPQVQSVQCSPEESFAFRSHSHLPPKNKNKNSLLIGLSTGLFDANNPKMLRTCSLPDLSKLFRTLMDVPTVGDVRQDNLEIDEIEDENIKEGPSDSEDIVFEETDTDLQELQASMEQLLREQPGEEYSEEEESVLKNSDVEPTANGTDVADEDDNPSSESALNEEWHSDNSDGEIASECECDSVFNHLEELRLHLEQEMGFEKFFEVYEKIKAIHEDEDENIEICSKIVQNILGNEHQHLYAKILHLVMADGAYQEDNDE
To be noted: at 0.1 µM.

The target of test [3] is T2, Serine/threonine-protein kinase Nek1 (Homo sapiens). To be noted: at 1 µM.
For test [4], the target named is T3, Serine/threonine-protein kinase Nek2 (Homo sapiens) (UniProt P51955).
T3 sequence (whole entry): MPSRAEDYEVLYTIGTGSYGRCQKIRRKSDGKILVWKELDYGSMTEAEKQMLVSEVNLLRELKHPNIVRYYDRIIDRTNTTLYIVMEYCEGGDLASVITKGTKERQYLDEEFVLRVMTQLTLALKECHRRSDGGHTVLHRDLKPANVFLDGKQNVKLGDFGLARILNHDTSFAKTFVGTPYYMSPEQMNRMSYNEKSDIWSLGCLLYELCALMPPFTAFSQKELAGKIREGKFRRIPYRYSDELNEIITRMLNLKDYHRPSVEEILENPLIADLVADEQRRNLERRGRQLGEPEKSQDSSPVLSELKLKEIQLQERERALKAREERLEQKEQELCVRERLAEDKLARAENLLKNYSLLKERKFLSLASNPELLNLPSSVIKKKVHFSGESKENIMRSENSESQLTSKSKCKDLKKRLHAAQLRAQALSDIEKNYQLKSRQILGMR
To be noted: at 0.1 µM.

Test [5] addresses T3, Serine/threonine-protein kinase Nek2 (Homo sapiens). To be noted: at 1 µM.
Test [6] concerns the target Serine/threonine-protein kinase Nek6 (Homo sapiens) (UniProt Q9HC98). Particulars: at 0.1 µM.
Test [7] has the same target. Particulars: at 1 µM.
The target in test [8] is Serine/threonine-protein kinase Nek7 (Homo sapiens) (UniProt Q8TDX7). Particulars: at 0.1 µM.
Chain of Serine/threonine-protein kinase Nek7 (Homo sapiens) (Q8TDX7 whole entry, looked up): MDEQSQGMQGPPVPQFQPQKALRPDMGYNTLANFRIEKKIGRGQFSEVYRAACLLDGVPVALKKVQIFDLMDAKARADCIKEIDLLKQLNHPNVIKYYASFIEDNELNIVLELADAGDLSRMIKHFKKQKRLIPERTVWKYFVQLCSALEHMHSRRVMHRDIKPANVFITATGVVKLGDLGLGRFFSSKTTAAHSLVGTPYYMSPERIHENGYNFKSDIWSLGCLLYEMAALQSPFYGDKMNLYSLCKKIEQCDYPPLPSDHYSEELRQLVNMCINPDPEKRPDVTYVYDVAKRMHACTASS
For test [9] the target is unchanged. Particulars: at 1 µM.
The target in test [10] is T4, Serine/threonine-protein kinase Nek9 (Homo sapiens) (UniProt Q8TD19).
T4 sequence (whole entry): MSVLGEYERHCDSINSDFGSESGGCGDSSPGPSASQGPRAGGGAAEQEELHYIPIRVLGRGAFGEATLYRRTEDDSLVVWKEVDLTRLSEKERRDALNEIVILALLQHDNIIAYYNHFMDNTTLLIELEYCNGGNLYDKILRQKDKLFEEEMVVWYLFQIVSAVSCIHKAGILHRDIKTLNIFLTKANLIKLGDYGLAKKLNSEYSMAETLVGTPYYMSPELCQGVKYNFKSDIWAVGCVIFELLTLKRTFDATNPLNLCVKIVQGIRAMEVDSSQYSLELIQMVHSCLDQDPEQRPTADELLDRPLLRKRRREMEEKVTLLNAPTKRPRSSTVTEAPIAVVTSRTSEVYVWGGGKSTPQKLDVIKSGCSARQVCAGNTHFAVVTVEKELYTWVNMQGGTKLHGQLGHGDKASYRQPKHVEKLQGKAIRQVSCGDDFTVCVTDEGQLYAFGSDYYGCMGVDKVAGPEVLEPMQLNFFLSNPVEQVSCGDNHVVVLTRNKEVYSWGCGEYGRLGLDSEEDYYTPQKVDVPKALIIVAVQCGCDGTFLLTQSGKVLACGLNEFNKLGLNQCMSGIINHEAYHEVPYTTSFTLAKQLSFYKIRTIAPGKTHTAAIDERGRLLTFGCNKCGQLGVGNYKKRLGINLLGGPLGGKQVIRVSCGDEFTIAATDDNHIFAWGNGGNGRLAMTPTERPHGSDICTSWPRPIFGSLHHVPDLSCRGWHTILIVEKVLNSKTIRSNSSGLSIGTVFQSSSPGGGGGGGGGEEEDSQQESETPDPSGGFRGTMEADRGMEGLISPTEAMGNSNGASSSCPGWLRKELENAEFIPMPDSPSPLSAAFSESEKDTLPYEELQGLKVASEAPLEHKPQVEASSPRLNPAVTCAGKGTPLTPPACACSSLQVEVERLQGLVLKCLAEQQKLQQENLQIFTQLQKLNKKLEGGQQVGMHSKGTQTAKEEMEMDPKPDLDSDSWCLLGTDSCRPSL
To be noted: at 0.1 µM.

Test [11] has as its target T4, Serine/threonine-protein kinase Nek9 (Homo sapiens). Particulars: at 1 µM.
Test [12] has as its target Serine/threonine-protein kinase PLK1 (Homo sapiens) (UniProt P53350). To be noted: at 0.1 µM.
For test [13] the target is unchanged. To be noted: at 1 µM.
Test [14] deals with T5, Dual specificity protein kinase TTK (Homo sapiens) (UniProt P33981).
T5 sequence (whole entry): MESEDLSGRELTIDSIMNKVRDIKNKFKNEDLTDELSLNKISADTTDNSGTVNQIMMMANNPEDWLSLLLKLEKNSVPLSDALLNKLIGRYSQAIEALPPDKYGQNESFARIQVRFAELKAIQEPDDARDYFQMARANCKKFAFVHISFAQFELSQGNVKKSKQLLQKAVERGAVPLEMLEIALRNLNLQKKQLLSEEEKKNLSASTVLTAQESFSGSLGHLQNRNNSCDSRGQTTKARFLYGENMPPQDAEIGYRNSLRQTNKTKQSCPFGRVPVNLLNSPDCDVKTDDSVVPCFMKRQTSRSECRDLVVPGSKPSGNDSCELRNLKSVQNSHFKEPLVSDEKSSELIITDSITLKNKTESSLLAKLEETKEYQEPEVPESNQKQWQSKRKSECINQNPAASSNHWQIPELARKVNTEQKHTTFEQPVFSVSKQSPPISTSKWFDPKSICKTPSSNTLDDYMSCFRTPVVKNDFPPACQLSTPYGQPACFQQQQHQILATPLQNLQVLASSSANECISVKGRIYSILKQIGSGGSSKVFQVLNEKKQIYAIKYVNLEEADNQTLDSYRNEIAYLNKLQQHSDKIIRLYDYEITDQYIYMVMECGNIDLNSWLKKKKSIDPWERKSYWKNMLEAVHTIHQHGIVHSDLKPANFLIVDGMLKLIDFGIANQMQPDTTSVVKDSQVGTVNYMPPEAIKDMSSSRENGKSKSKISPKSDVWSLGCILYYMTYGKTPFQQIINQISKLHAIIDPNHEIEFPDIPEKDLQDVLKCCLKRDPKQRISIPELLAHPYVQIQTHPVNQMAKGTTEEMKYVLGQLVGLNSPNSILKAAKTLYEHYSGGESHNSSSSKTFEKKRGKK
Particulars: at 0.1 µM.

The subject of test [15] is T6, Receptor-type tyrosine-protein kinase FLT3 (Homo sapiens), P36888 [D835Y].
T6 sequence (whole entry): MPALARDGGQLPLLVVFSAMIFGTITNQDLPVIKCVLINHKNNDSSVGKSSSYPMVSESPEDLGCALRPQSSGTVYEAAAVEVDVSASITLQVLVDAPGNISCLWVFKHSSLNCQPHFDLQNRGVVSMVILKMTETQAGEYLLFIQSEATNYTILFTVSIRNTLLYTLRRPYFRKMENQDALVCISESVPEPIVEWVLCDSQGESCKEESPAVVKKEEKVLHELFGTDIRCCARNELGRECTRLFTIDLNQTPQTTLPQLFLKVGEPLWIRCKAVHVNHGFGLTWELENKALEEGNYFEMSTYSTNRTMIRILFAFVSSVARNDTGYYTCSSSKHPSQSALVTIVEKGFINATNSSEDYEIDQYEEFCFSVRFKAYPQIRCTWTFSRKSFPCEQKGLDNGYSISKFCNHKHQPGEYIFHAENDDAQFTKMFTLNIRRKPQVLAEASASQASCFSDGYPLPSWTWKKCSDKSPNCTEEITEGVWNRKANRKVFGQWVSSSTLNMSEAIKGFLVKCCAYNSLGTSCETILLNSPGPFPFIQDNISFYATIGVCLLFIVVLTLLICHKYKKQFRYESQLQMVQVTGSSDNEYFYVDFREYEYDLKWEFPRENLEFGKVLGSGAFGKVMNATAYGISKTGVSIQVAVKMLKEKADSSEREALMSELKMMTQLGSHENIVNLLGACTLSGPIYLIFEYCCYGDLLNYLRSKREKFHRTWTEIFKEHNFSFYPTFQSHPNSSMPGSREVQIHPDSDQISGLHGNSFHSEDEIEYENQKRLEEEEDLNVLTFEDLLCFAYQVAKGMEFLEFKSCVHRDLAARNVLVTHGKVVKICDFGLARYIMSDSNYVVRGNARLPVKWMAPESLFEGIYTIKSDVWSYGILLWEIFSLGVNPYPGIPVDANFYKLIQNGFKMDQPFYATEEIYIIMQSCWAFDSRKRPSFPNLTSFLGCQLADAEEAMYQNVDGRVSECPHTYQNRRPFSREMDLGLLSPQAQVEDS
To be noted: at 1 µM.

For test [16], the target named is Vascular endothelial growth factor receptor 3 (Homo sapiens) (UniProt P35916). To be noted: at 0.1 µM.
Chain of Vascular endothelial growth factor receptor 3 (Homo sapiens) (P35916 whole entry): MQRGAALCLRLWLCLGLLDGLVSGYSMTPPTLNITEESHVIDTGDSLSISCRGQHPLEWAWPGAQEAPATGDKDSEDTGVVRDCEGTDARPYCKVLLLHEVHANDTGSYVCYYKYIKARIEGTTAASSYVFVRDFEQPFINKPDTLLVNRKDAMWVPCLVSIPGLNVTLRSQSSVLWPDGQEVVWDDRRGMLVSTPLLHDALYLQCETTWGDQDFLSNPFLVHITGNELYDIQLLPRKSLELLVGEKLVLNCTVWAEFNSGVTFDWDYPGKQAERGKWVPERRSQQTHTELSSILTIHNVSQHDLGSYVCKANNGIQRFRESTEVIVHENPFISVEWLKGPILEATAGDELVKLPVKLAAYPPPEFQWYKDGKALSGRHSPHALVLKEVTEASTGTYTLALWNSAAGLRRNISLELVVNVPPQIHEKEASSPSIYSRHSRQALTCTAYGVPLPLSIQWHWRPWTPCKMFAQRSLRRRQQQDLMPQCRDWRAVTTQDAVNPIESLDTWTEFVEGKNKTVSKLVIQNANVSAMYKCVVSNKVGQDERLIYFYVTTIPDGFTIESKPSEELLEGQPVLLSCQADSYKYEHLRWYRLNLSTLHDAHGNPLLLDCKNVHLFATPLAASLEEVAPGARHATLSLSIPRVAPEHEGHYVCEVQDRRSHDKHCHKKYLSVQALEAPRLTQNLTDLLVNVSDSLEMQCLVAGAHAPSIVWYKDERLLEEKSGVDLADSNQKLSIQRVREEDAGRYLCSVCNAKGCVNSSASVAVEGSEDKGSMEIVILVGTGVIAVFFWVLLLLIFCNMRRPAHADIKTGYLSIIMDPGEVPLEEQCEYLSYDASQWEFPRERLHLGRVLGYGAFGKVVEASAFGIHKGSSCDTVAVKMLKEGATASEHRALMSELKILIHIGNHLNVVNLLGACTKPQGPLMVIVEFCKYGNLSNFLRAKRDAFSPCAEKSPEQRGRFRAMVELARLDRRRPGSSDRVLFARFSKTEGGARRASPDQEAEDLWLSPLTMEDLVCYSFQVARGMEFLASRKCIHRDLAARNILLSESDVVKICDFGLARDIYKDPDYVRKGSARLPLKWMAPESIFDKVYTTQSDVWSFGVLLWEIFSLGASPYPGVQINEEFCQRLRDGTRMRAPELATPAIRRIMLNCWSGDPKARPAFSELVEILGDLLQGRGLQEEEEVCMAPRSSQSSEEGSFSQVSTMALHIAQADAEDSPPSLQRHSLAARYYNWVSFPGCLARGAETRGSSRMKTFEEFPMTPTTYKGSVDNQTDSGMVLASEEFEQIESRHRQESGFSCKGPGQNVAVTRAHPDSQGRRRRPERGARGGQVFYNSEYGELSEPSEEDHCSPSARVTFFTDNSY
Test [17] shares this target. To be noted: at 1 µM.
Test [18] addresses Macrophage colony-stimulating factor 1 receptor (Homo sapiens) (UniProt P07333). Particulars: at 0.1 µM.
The target is the same in test [19]. To be noted: at 1 µM.
For test [20], the target named is Tyrosine-protein kinase Fyn (Homo sapiens) (UniProt P06241). Particulars: at 0.1 µM.
Chain of Tyrosine-protein kinase Fyn (Homo sapiens) (P06241 2-537 limits assumed): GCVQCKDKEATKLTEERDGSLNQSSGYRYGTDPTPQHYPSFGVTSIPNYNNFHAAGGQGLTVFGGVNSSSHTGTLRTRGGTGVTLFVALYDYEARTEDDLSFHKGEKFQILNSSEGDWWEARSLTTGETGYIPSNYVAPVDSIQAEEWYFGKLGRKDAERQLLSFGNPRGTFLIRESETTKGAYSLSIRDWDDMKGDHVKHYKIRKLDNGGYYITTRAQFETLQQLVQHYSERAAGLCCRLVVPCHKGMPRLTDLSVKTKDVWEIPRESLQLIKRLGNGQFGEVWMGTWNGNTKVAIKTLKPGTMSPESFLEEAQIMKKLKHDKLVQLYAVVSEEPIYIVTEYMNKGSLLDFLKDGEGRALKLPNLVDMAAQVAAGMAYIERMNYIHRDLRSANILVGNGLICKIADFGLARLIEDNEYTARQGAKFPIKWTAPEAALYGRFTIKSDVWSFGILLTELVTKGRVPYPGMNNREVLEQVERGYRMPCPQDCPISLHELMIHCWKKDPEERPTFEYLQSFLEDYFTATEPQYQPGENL

The structures appear in SMILES notation.

Chain of Serine/threonine-protein kinase PLK1 (Homo sapiens) (P53350 whole entry): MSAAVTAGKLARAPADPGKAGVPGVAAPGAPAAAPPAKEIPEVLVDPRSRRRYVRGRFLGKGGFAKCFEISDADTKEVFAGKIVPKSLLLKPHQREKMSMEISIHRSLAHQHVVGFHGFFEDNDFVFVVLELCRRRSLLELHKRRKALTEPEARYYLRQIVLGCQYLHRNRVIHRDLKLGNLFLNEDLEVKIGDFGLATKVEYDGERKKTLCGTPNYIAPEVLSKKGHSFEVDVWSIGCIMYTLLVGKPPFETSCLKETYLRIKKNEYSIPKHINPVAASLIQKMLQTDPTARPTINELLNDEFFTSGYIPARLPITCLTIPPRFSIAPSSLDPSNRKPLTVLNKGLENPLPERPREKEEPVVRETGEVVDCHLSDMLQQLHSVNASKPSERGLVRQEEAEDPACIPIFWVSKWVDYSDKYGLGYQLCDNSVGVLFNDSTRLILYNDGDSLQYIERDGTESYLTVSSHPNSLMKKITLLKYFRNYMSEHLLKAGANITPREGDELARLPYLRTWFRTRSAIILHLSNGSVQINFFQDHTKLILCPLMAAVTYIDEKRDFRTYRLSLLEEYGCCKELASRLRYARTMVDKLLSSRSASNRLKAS
Chain of Macrophage colony-stimulating factor 1 receptor (Homo sapiens) (P07333 whole entry): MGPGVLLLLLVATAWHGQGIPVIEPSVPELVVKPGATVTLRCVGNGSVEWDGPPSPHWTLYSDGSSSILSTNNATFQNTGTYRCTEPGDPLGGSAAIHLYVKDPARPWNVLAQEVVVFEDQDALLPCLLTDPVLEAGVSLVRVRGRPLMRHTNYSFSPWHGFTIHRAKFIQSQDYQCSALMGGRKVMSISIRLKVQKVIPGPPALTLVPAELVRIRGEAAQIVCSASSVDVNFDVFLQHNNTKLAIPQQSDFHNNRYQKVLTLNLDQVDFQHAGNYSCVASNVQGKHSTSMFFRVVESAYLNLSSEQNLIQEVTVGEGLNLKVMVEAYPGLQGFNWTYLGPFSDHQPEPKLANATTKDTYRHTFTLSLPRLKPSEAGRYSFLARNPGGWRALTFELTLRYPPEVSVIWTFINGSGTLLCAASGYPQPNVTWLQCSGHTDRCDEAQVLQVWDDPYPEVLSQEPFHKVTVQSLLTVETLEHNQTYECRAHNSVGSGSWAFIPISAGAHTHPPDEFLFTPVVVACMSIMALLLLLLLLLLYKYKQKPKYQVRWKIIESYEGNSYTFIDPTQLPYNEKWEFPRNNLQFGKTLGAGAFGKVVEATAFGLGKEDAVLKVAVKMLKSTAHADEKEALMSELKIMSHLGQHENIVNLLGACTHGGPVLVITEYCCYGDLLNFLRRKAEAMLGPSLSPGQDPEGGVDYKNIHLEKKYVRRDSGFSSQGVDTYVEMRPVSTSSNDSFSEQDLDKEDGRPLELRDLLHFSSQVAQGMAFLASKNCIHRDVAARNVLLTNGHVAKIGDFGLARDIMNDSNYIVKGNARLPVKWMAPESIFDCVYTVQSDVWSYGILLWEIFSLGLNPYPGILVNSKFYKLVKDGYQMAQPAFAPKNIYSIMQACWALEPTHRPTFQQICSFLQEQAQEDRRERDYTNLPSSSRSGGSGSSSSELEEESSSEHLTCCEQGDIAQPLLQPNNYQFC
Chain of Serine/threonine-protein kinase Nek6 (Homo sapiens) (Q9HC98 whole entry): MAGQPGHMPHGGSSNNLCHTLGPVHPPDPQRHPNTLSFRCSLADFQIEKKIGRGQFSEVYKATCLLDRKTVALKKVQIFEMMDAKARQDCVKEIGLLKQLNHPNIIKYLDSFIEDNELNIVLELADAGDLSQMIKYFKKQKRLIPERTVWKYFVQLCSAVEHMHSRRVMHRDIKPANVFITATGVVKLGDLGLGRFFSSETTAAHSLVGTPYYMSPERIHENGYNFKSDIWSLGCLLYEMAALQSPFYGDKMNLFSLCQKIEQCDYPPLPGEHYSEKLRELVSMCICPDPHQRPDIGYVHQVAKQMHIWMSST

Consider `COc1ccc(Nc2ncc(-c3ccccc3)o2)cc1OC`, for which the inhibition in test [1] is 4.37%; in test [2] it was 0.52%; in [3], 5.19%; in test [4], 0.8%; in [5] it was 2.25%; in test [6], 0.31%. Besides, the inhibition was -2.42% in test [7]; 1.23% in [8]; 0.83% in test [9]; -0.52% in test [10]; 9.31% in test [11]; 2.85% in [12]. For the same molecule, the inhibition in [13] came out at 1.53%; in test [14] it was 2.17%; in test [15], 47.1%; in [16], 5.08%; in test [17], 25.5%; in test [18], 21.9%. The inhibition was 77.2% in test [19] and 4.17% in test [20].
